# PubChem BioAssay AID1159580 (chemical genetic matrix, 2015)
# The whole screen tested about 5,500 compounds, of which about 2,000 (36%) were called active. Inconclusive results (about 18%) are left out. The list shows a part of the results. Values without a mark were called inactive. Rule as the data show it: active = normalized growth mostly below about 0.91 (no sharp cut-off); inconclusive = no clear call, values can overlap the other calls; inactive = mostly above about 0.92.
# Test: chemical genetic growth profiling, strain panel (AID 1159580);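 also: tested at 20 µM; growth read once vehicle control cultures reached saturation at 30 °C; 1 = growth at the plate median or of vehicle wells; lower values mean less growth of the strain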
# Details: S. cerevisiae deletion strains, growth OD
# [1] = locus YAL040C, strain CLN3, stronger effect = lower value
# [2] = locus YCL061C, strain MRC1 (second series), stronger effect = lower value
# [3] = locus YDR150W, strain NUM1, stronger effect = lower value
# [4] = locus YDR363W, strain ESC2, stronger effect = lower value
# [5] = locus YER002W, strain NOP16, stronger effect = lower value
# [6] = locus YGR078C, strain PAC10, stronger effect = lower value
# [7] = locus YMR307W, strain GAS1, stronger effect = lower value
# [8] = locus YNL153C, strain GIM3, stronger effect = lower value
# [9] = locus YNL175C, strain NOP13, stronger effect = lower value
# [10] = locus YNL197C, strain WHI3, stronger effect = lower value
# [11] = locus YNL224C, strain SQS1, stronger effect = lower value
# [12] = locus YOR083W, strain WHI5 (second series), stronger effect = lower value
# [13] = locus YPL055C, strain LGE1, stronger effect = lower value
smiles,measurement,setting,value
CCCn1cnc2c1c(=O)n(CCCCC(C)=O)c(=O)n2C,normalized growth,"locus YAL013W, strain DEP1, stronger effect = lower value",1.01
same,normalized growth,[1],0.997
same,normalized growth,[2],1.01
same,normalized growth,[3],1.01
same,normalized growth,[4],0.961
same,normalized growth,[5],1.02
same,normalized growth,[6],1.01
same,normalized growth,"locus YJR075W, strain HOC1, stronger effect = lower value",1.02
same,normalized growth,[7],1.01
same,normalized growth,[8],1.04
same,normalized growth,[9],1.01
same,normalized growth,[10],0.996
same,normalized growth,[11],1.01
same,normalized growth,[12],1.01
same,normalized growth,[13],1.02
same,normalized growth,"locus YPL241C, strain CIN2, stronger effect = lower value",1.01
COC[C@H]1OC(=O)c2coc3c2[C@@]1(C)C1=C(C3=O)C2CCC(=O)[C@@]2(C)C[C@H]1OC(C)=O (stereo partly drawn),normalized growth,[1],0.0731 (active)
same,normalized growth,[2],0.141 (active)
same,normalized growth,[3],0.136 (active)
same,normalized growth,[4],0.206 (active)
same,normalized growth,[5],0.0648 (active)
same,normalized growth,[6],0.994
same,normalized growth,"locus YGR229C, strain SMI1, stronger effect = lower value",0.0613 (active)
same,normalized growth,"locus YMR263W, strain SAP30, stronger effect = lower value",0.0519 (active)
same,normalized growth,[7],0.0665 (active)
same,normalized growth,"locus YNL128W, strain TEP1, stronger effect = lower value",0.143 (active)
same,normalized growth,[8],0.101 (active)
same,normalized growth,[9],1
same,normalized growth,[10],0.0727 (active)
same,normalized growth,[11],0.0711 (active)
same,normalized growth,"locus YNL322C, strain KRE1, stronger effect = lower value",0.33 (active)
same,normalized growth,[12],0.359 (active)
same,normalized growth,[13],0.119 (active)
CC1SC(c2cccnc2)N(c2ccc(Cl)cc2)C1=O (stereo not drawn),normalized growth,"locus YAR019C, strain CDC15, stronger effect = lower value",0.948
same,normalized growth,"locus YBL105C, strain PKC1, stronger effect = lower value",0.971
same,normalized growth,"locus YBR135W, strain CKS1, stronger effect = lower value",0.964
same,normalized growth,"locus YBR136W, strain MEC1, stronger effect = lower value",0.959
same,normalized growth,"locus YBR160W, strain CDC28, stronger effect = lower value",0.967
same,normalized growth,"locus YDL017W, strain CDC7, stronger effect = lower value",0.972
same,normalized growth,"locus YDL028C, strain MPS1, stronger effect = lower value",0.955
same,normalized growth,"locus YDL101C, strain DUN1, stronger effect = lower value",0.928
same,normalized growth,"locus YDL108W, strain KIN28, stronger effect = lower value",0.951
same,normalized growth,"locus YDL132W, strain cdc53, stronger effect = lower value",0.894 (active)
same,normalized growth,"locus YDL214C, strain PRR2, stronger effect = lower value",0.6 (active)
same,normalized growth,"locus YDR052C, strain DBF4, stronger effect = lower value",0.906 (active)
same,normalized growth,"locus YDR054C, strain cdc34, stronger effect = lower value",0.828 (active)
same,normalized growth,"locus YDR226W, strain ADK1, stronger effect = lower value",0.932
same,normalized growth,"locus YDR477W, strain SNF1, stronger effect = lower value",0.411 (active)
same,normalized growth,"locus YER123W, strain YCK3, stronger effect = lower value",0.466 (active)
same,normalized growth,"locus YER133W, strain GLC7, stronger effect = lower value",0.421 (active)
same,normalized growth,"locus YFL009W, strain cdc4, stronger effect = lower value",0.931
same,normalized growth,"locus YFL029C, strain CAK1, stronger effect = lower value",0.926
same,normalized growth,"locus YFR003C, strain YPI1, stronger effect = lower value",0.972
same,normalized growth,"locus YFR019W, strain FAB1, stronger effect = lower value",0.43 (active)
same,normalized growth,"locus YFR028C, strain CDC14, stronger effect = lower value",0.945
same,normalized growth,"locus YGR040W, strain KSS1, stronger effect = lower value",0.397 (active)
same,normalized growth,"locus YGR052W, strain FMP48, stronger effect = lower value",0.374 (active)
same,normalized growth,"locus YGR092W, strain DBF2, stronger effect = lower value",0.904
same,normalized growth,"locus YHR030C, strain SLT2, stronger effect = lower value",0.871
same,normalized growth,"locus YHR079C, strain IRE1, stronger effect = lower value",0.441 (active)
same,normalized growth,"locus YHR082C, strain KSP1, stronger effect = lower value",0.4 (active)
same,normalized growth,"locus YHR205W, strain SCH9, stronger effect = lower value",0.725
same,normalized growth,"locus YIL147C, strain SLN1, stronger effect = lower value",0.952
same,normalized growth,"locus YJL095W, strain BCK1, stronger effect = lower value",0.215 (active)
same,normalized growth,"locus YJL128C, strain PBS2, stronger effect = lower value",0.987
same,normalized growth,"locus YJL157C, strain FAR1, stronger effect = lower value",0.635 (active)
same,normalized growth,"locus YJR016C, strain ILV3, stronger effect = lower value",0.926
same,normalized growth,"locus YJR066W, strain TOR1 (second series), stronger effect = lower value",0.704
same,normalized growth,"locus YJR066W, strain TOR1, stronger effect = lower value",0.284 (active)
same,normalized growth,"locus YKL048C, strain ELM1, stronger effect = lower value",0.922
same,normalized growth,"locus YKL067W, strain YNK1, stronger effect = lower value",0.673 (active)
same,normalized growth,"locus YKL101W, strain HSL1, stronger effect = lower value",0.779
same,normalized growth,"locus YKL193C, strain SDS22, stronger effect = lower value",0.947
same,normalized growth,"locus YKL203C, strain TOR2, stronger effect = lower value",0.331 (active)
same,normalized growth,"locus YLR113W, strain HOG1, stronger effect = lower value",0.455 (active)
same,normalized growth,"locus YLR133W, strain CKI1, stronger effect = lower value",0.478 (active)
same,normalized growth,"locus YLR403W, strain SFP1, stronger effect = lower value",0.346 (active)
same,normalized growth,"locus YML070W, strain DAK1, stronger effect = lower value",0.694
same,normalized growth,"locus YMR001C, strain CDC5, stronger effect = lower value",0.936
same,normalized growth,"locus YMR205C, strain PFK2 (second series), stronger effect = lower value",0.64 (active)
same,normalized growth,"locus YMR277W, strain FCP1, stronger effect = lower value",0.969
same,normalized growth,"locus YNL006W, strain LST8, stronger effect = lower value",0.967
same,normalized growth,"locus YNL020C, strain ARK1, stronger effect = lower value",0.599 (active)
same,normalized growth,"locus YNL161W, strain CBK1, stronger effect = lower value",0.953
same,normalized growth,"locus YNL183C, strain NPR1, stronger effect = lower value",0.393 (active)
same,normalized growth,"locus YNL207W, strain RIO2, stronger effect = lower value",0.91
same,normalized growth,"locus YNL222W, strain SSU72, stronger effect = lower value",0.96
same,normalized growth,"locus YNL307C, strain MCK1 (second series), stronger effect = lower value",0.462 (active)
same,normalized growth,"locus YOL078W, strain AVO1, stronger effect = lower value",0.937
same,normalized growth,"locus YOR061W, strain CKA2, stronger effect = lower value",0.919
same,normalized growth,"locus YOR119C, strain RIO1, stronger effect = lower value",0.295 (active)
same,normalized growth,"locus YOR231W, strain MKK1, stronger effect = lower value",0.47 (active)
same,normalized growth,"locus YOR329C, strain SCD5, stronger effect = lower value",0.953
same,normalized growth,"locus YPL031C, strain PHO85, stronger effect = lower value",0.434 (active)
same,normalized growth,"locus YPL153C, strain RAD53, stronger effect = lower value",0.47 (active)
same,normalized growth,"locus YPL204W, strain HRR25, stronger effect = lower value",0.46 (active)
same,normalized growth,"locus YPL209C, strain IPL1, stronger effect = lower value",0.969
same,normalized growth,"locus YPL256C, strain CLN2, stronger effect = lower value",0.435 (active)
same,normalized growth,"locus YPR025C, strain CCL1, stronger effect = lower value",0.961
same,normalized growth,"locus YPR106W, strain ISR1, stronger effect = lower value",0.957
same,normalized growth,"locus YPR111W, strain DBF20, stronger effect = lower value",0.965
same,normalized growth,"strain NNK1, stronger effect = lower value",0.944
same,normalized growth,"strain TSCII, stronger effect = lower value",0.946
